PubChem BioAssay (Tox21)
Several values for one entry are separate records, joined by “and”; a condition that tells them apart may be missing. Identical values can stand only once. Results filed as inconclusive are left out. Unmarked numbers belong to inactive results. Activity calls are given as the source filed them. The call rests on the fitted dose curve.

assay: qHTS assay to identify small molecule antagonists of the sonic hedgehog signaling (Shh) pathway (AID 1259369); settings: NIH/3T3 Gli1-Luc reporter, Shh antagonist, luminescence 24 h; series mostly up to 92.4 µM; activity change, negative = inhibition: at the top concentration; further: nearly all actives have a fitted effect of over 45% in size
From the text: U.S. Tox21 Program National Center for Advancing Translational Sciences [NCATS] NIH Chemical Genomics Center [NCGC] U.S. Environmental Protection Agency [EPA] National Institutes of Environmental Health Sciences [NIEHS] National Toxicology Program [NTP] U.S. Food and Drug Administration [FDA] Tox21 Assay Overview: The sonic hedgehog (Shh) pathway is essential for normal embryonic development. Dysregulation of the Shh pathway can cause severe developmental defects in organs. Therefore chemicals that interfere with the pathway are potential developmental toxicants. A cell line designated 3T3Gli1-Luc (DMB/OARSA/CFSAN/FDA, Laurel, MD), a NIH/3T3 derived clone containing stably integrated Gli1-Luc reporter is used to detect chemical interference of the Shh pathway, by changes in the expression of the firefly Luc gene under the control of the Gli1 transcriptional response element. This cell line was used to screen Tox21 libraries for identifying and prioritizing the potential developmental toxicants that interfere Shh pathway. Conditioned medium-stimulated mode was used to screen for chemicals inhibiting Shh signaling.
Tox21 Assay Protocol Summary: 3T3 Gli1-Luc cells were dispensed at 2,000 per well in 5uL of culture medium into white solid bottom 1536-well plates (Greiner Bio-One, Monroe, NC) using a Multidrop Combi (Thermo Scientific, Waltham, MA) dispenser. The assay plates were incubated at 37 C and 5% CO2 for 4hr, and then 23nL of compounds dissolved in DMSO and positive control were transferred using a Pintool station (Wako, San Diego, CA). The compound transfer was followed by the addition of 1ul conditioned medium or assay buffer using two separate tips of Flying Reagent Dispenser (FRD, Aurora Discovery, San Diego, CA). The assay plates were incubated at 37C and 5% CO2 for 24hr. For luciferase read, 4uL of Amplite Luciferase reporter gene assay reagent (AAT Bioquest, Inc. Sunnyvale, CA) was added to each well of the assay plates using FRD and incubated at room temperature for 30min. The luminescence signal was measured using a ViewLux plate reader (Perkin Elmer, Shelton, CT).
On the % scale 0 is the no-effect control and ±100 the full control effect; potency means the concentration at half of the fitted maximal effect.

SMILES	activity change, negative = inhibition	Potency
ClC(Cl)=C(c1ccc(Cl)cc1)c1ccccc1Cl	2.98%	
CC1COC(Cn2cncn2)(c2ccc(Oc3ccc(Cl)cc3)cc2Cl)O1 (stereo unspecified)		3.44 µM (active)
CC(c1ccccc1)(c1ccc(O)cc1)c1ccc(O)cc1		21.7 µM (active)
O=S(=O)(C(Cl)(Cl)Cl)C(Cl)(Cl)Cl		2.17 µM (active)
OCC(c1ccc(Cl)cc1)c1ccc(Cl)cc1		24.3 µM (active)
c1ccc2c(c1)Sc1ccccc1N2CC1CN2CCC1CC2 (stereo unspecified)		9.44 µM (active)
Cc1ccc2nc3sc(=O)sc3nc2c1	-28.1% [at 19 µM]	
Cc1cc(C(C)(C)c2ccc(O)c(C)c2)ccc1O		16.4 µM (active)
CNC(=O)Oc1cc(C)c(SC)c(C)c1		8.63 µM (active)
OC(Cc1ccccc1Cl)(Cn1[nH]cnc1=S)C1(Cl)CC1 (stereo unspecified)		38.6 µM (active)
Cc1ccc(O)cc1C		inactive
Cc1cc(C)c(C(=O)P(=O)(c2ccccc2)c2ccccc2)c(C)c1		4.33 µM (active)
Clc1ccccc1-c1ccccc1Cl	5.74%	
CN1CSC(=S)N(C)C1		342 nM (active) and 1.08 µM (active)
Nc1ccc([N+](=O)[O-])cc1		27.3 µM (active)
Cc1nnc2n1-c1sc(CCc3ccc(CC(C)C)cc3)cc1C(c1ccccc1Cl)=NC2C (stereo unspecified)		21.1 µM (active)
O=C(c1ccccc1)C(Cl)Cl		30.6 µM (active)
CO/C=C(/C(=O)OC)c1ccccc1Oc1cc(Oc2ccccc2C#N)ncn1		0.327 µM (active)
ClC1=C(Cl)[C@]2(Cl)[C@@H]3[C@@H](Cl)[C@H]4O[C@H]4[C@@H]3C1(Cl)C2(Cl)Cl		48.6 µM (active)
O=[N+]([O-])c1c(Cl)c(Cl)cc(Cl)c1Cl	0.0953%	
CCOC(=O)C(O)(c1ccc(Cl)cc1)c1ccc(Cl)cc1		7.77 µM (active) and 19.3 µM (active)
CCN(CC)C(=O)Cl	5.02%	
COc1ccc(C(c2ccc(OC)cc2)C(Cl)(Cl)Cl)cc1		21.6 µM (active)
Cc1ccc(N(SC(F)(Cl)Cl)S(=O)(=O)N(C)C)cc1		2.73 µM (active)
COc1cc(OC)c(OC)cc1C=O		13.3 µM (active)
C[C@]12CC[C@@H](O)C[C@@H]1CC[C@@H]1[C@@H]2CC[C@]2(C)C(=O)CC[C@@H]12		19.3 µM (active)
